Data: the supplement of paper PMC6555819

How the values were obtained:
Test in all cases: PBM binding z-score (relative to random genomic background probes); higher = stronger binding; sequences stand for … in GC…GCGATTGACAGCGTAGAATGAAGG
[1] = tested on: PPARg:RXRa DBDmut IVT, anti-RXR (DBD mutation: RXRa K156A/R161A, NR concentration 270 nM, RXRa partner concentration 90 nM)
Method in brief: (§1)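 Regression normalization was applied to scanned fluorescence from custom Agilent 4×180K protein-binding microarrays. Before scanning, arrays were incubated 1 h with ligand-free nuclear receptor dimers, and binding was detected with antibodies against each partner (one per run). Binding z-scores use the random background probes as reference.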

[2] = tested on: PPARg:RXRa IVT, anti-PPARg (NR concentration 270 nM, RXRa partner concentration 90 nM)
Method in brief: as §1

[3] = tested on: PPARg DBDmut:RXRa IVT, anti-PPARg (DBD mutation: PPARg1 K132A/R137A, NR concentration 270 nM, RXRa partner concentration 90 nM)
Method in brief: as §1

[4] = tested on: PPARg DBDmut IVT, anti-PPARg (DBD mutation: PPARg1 K132A/R137A, NR concentration 270 nM)
Method in brief: as §1

[5] = tested on: PPARg homodimer (NR concentration 180 nM)
Method in brief: as §1

[6] = tested on: PXR:RXRa (NR concentration 270 nM, RXRa partner concentration 90 nM)
Method in brief: as §1

[7] = tested on: PXR homodimer (NR concentration 270 nM)
Method in brief: as §1

[8] = tested on: RARa:RXR (NR concentration 270 nM, RXRa partner concentration 90 nM)
Method in brief: as §1

[9] = tested on: RARa homodimer (NR concentration 270 nM)
Method in brief: as §1

[10] = tested on: RARb:RXRa (NR concentration 270 nM, RXRa partner concentration 90 nM)
Method in brief: as §1

[11] = tested on: RARb homodimer (NR concentration 270 nM)
Method in brief: as §1

[12] = tested on: RARg:RXRa (NR concentration 270 nM, RXRa partner concentration 90 nM)
Method in brief: as §1

[13] = tested on: RARg homodimer (NR concentration 270 nM)
Method in brief: as §1

[14] = tested on: RXRa DBDmut IVT, anti-RXR (DBD mutation: RXRa K156A/R161A, NR concentration 90 nM)
Method in brief: as §1

[15] = tested on: RXRa homodimer (NR concentration 180 nM)
Method in brief: as §1

[16] = tested on: THRa:RXRa (NR concentration 90 nM, RXRa partner concentration 90 nM)
Method in brief: as §1

[17] = tested on: THRa homodimer (NR concentration 90 nM)
Method in brief: as §1

[18] = tested on: VDR homodimer (NR concentration 270 nM)
Method in brief: as §1

Row | Sequence | PBM binding z-score [1] | PBM binding z-score [2] | PBM binding z-score [3] | PBM binding z-score [4] | PBM binding z-score [5] | PBM binding z-score [6] | PBM binding z-score [7] | PBM binding z-score [8] | PBM binding z-score [9] | PBM binding z-score [10] | PBM binding z-score [11] | PBM binding z-score [12] | PBM binding z-score [13] | PBM binding z-score [14] | PBM binding z-score [15] | PBM binding z-score [16] | PBM binding z-score [17] | PBM binding z-score [18]
1 | ACAGACAGGTGATGAAGCTAACTCAGGCTATCAT | -0.036 | -0.28 | 0.338 | 0.232 | 0.0494 | -0.231 | 0.283 | 0.275 | -0.315 | -0.112 | -0.226 | 0.175 | 0.281 | -0.327 | 0.256 | 0.425 | -0.032 | -0.132
2 | ATCTCTAGGCAAAAGTTCAGTGAATCCCGAGGAT | 0.185 | 1.61 | 0.694 | 0.529 | 1.05 | 1.5 | 1.04 | 0.864 | -0.11 | 2.33 | 2.4 | 1.66 | 1.69 | 0.479 | 1.02 | 0.622 | -0.181 | 0.923
3 | ATATGTAGGTTAAGGATCATTCAGGTTGGTTCGC | 7.22 | 7.16 | 3.09 | 2.12 | 1.49 | 1.19 | 0.266 | 1.13 | 1.1 | 1.2 | 0.849 | 0.99 | 0.991 | 0.797 | 1.42 | 1.42 | 0.728 | 1.16
4 | CGTCCAAGGTCAGAGAGGACAGTGAATGCCGAGT | 2.32 | 2.3 | -0.223 | -1.03 | 2.09 | 3.22 | 4.69 | 2.69 | 0.425 | 4.64 | 4.12 | 4.57 | 5.67 | 2.6 | 3.68 | 3.67 | 2.08 | 2.85
5 | CCTACTGGGCCATTCAGAGGTCTTTGATCATATG | 4.08 | 3.47 | -0.147 | -0.677 | 0.234 | -0.375 | 0.0887 | -0.471 | -0.345 | 0.306 | 0.406 | 0.221 | 0.17 | -0.165 | -0.258 | 0.0585 | -0.237 | -0.313
6 | CGAACGAGGGCATGAGGTGATAGCAAATGCCGAT | 3.25 | 3.37 | 0.644 | -0.341 | 0.574 | 0.422 | -0.352 | 1.16 | 0.0615 | 2.26 | 1.11 | 1.88 | 1.83 | 1.56 | 1.32 | 2.26 | 0.557 | 0.945
7 | TCTGCTAGGTGAACGATGGTCAGCTAATCTGCTA | 3.12 | 2.97 | -0.708 | -0.769 | -0.746 | -0.428 | -0.962 | -0.153 | -1.26 | 0.881 | 0.159 | 0.144 | 0.337 | -0.282 | 0.0585 | 0.529 | -0.885 | -0.782
8 | GGAACGAGGGCAAGTTGATGGCAGAGTTTGATGG | 3.55 | 2.56 | -0.155 | -0.96 | 0.499 | 0.948 | 0.748 | 0.523 | -0.279 | 2.47 | 1.59 | 1.66 | 1.92 | 2.1 | 1.05 | 1.34 | 0.188 | 1.5
9 | TCATATAGGTAAAGGCTAGGTGAAAGTCCGATCT | 3.97 | 3.25 | 0.56 | 1.28 | 0.619 | 0.508 | 0.058 | 1.09 | 1.15 | 0.844 | 0.981 | 0.769 | 0.425 | 1.27 | 0.971 | 1.3 | 0.205 | 0.0425
10 | ATCGAAACGTCGAGGTGAGTATAGAGAAAGGGAA | -1 | 0.225 | 0.306 | 0.714 | -0.637 | -0.126 | -0.0991 | 0.0247 | -0.11 | 0.508 | -0.0564 | 0.238 | 0.317 | -0.787 | 0.266 | 1.03 | -0.0731 | -0.175
11 | GCTCGGAGGACAACGTCAGAGCTTTGTCCGTAGA | -0.91 | -0.67 | -2 | -1.23 | -2.11 | -0.976 | -1.16 | -1.29 | -1.57 | 0.852 | -0.35 | -0.399 | 0.158 | 0.00939 | -0.87 | 0.242 | -0.468 | -0.803
12 | CCACCAAGGTGAACAAGGTCGTTGATTACTATTC | 2.14 | 2.55 | 0.528 | 0.567 | 1.61 | 3.17 | 2.75 | 2.58 | 0.52 | 2.37 | 2.39 | 2.05 | 1.62 | 1.32 | 2.07 | 3.42 | 2.4 | 3.07
13 | GCGACTGGGGCAAAGTAGGTTACCATAAGGTTGG | 5.3 | 5.17 | -0.411 | -0.49 | -0.0778 | 0.322 | -0.231 | 0.681 | -0.558 | 1.21 | 1.42 | 0.662 | 0.576 | -0.138 | 0.504 | 2.09 | 0.208 | 0.042
14 | GGTGCTAGGTCAACTGATGGTCAGCTAAAGCTCG | 4.51 | 4.91 | -0.202 | -0.913 | 3.45 | 1.84 | 0.142 | 3.25 | 0.466 | 4.43 | 3.76 | 5.3 | 5.75 | 1.28 | 2.7 | 2.99 | 1.07 | 0.446
15 | TCTTGTAGATCAACAGAGGTTAAGAAAGTGCGCT | 1.7 | 0.862 | 0.181 | 0.408 | 0.896 | 3.06 | 0.45 | 1.95 | 0.0806 | 1.18 | 1.45 | 0.848 | 0.565 | 0.665 | 1.68 | 2.55 | -0.186 | 0.274
